Laboratory results from PubChem BioAssay (NCATS).
Results filed as inconclusive are left out. Unmarked numbers belong to inactive results. The source made the active and inactive calls. Calls come from the whole dose curve; as a rule, active = well fitted cell-killing curve with a large enough effect; inconclusive = small, poorly fitted or top-dose-only effect, or effect the other way; inactive = no such curve, though single readings can be large or run the other way.

Test: Quantitative High-Throughput drug screen in 47 multiple myeloma cell lines against the NCATS MIPE library collection: MM1R_ATCC cell viability assay (AID 1918981); note: nearly all actives have a fitted effect of over 35% in size
Settings: MM1R multiple myeloma cells, CellTiter-Glo viability, 48 h; series mostly up to 45.8 µM; viability (% of control): at the top concentration
Source text: PI: Beverly A. Mock Ph.D.
Laboratory of Cancer Biology and Genetics,
Center for Cancer Research, National Cancer Institute,
National Institute of Health, Bethesda, Maryland
Drug resistance and disease progression are common in multiple myeloma (MM) patients, underscoring the need for new therapeutic combinations. […] We hypothesized that effective combinations would reduce MYC expression and enhance p16 activity. […] These preclinical data identify potentially useful drug combinations for evaluation in drug-resistant MM and reveal potential mechanisms of combined drug sensitivity.
Described herein is the primary MIPE qHTS used to cherrypick compounds. Validated compounds were then further tested for potential synergistic activiy.
[1] Peat TJ, Gaikwad SM, Dubois W, Gyabaah-Kessie N, Zhang S, Gorjifard S, Phyo Z, Andres M, Hughitt VK, Simpson RM, Miller MA, Girvin AT, Taylor A, Williams D, D'Antonio N, Zhang Y, Rajagopalan A, Flietner E, Wilson K, Zhang X, Shinn P, Klumpp-Thomas C, McKnight C, Itkin Z, Chen L, Kazandijian D, Zhang J, Michalowski AM, Simmons JK, Keats J, Thomas CJ, Mock BA. Drug combinations identified by high-throughput screening promote cell cycle transition and upregulate Smad pathways in myeloma. Cancer Lett. 2023 Aug 1;568:216284. doi: 10.1016/j.canlet.2023.216284. Epub 2023 Jun 24. PMID: 37356470; PMCID: PMC10408729.
SEQUENCE No. (e.g., 1, 2, 3, etc.); […] (e.g., Cells, Incubation, Reagent, etc.); VALUE and DESCRIPTION.
1; Cells; 5 uL; white, solid bottom 1536-well Greiner assay plate.
2; Compounds; 23 nL; Kalypsis pin tool (Wako USA) equipped with a 1536-well pin head to transfer to the assay plates.
3; Incubation; 48 hours; 37C incubation.
4; Reagent;5uL; CellTiter Glo (Promega).
5; Detector; 425V; Luminescence; Viewlux PerkinElmer.
NOTES (numbers refer to Sequence numbers above)
1. The cell-based screening methods employed in this study were like those previously published. Briefly, the corresponding myeloma cell lines were screened in 1,536-well plates with 500 cells, 5-uL per well for inhibition of cell viability (assessed by measuring ATP levels with CellTiterGlo).
2. NCATS MIPE 4.0 library of approved and investigational drugs were added using the Kalypsis pin tool. Wells treated with DMSO only for 100% viability and media only for 0% viability were used as controls.
3. The assay plates were covered and incubated for 48 hours in a 37C, 5% CO2 incubator with controlled humidity.
4. After 48 hours, CellTilter-GloTM luminescent substrate mix (Promega) reagent was added to the assay plate and plates we incubated for 5 min at room temperature.
5. Signal was measured as median relative luminescence units on a ViewLux (PerkinElmer) multiplate reader.
[1] Heske CM, Davis MI, Baumgart JT, Wilson K, Gormally MV, Chen L, Zhang X, Ceribelli M, Duveau DY, Guha R, Ferrer M, Arnaldez FI, Ji J, Tran HL, Zhang Y, Mendoza A, Helman LJ, Thomas CJ. Matrix Screen Identifies Synergistic Combination of PARP Inhibitors and Nicotinamide Phosphoribosyltransferase (NAMPT) Inhibitors in Ewing Sarcoma. Clin Cancer Res. 2017 Dec 1;23(23):7301-7311. doi: 10.1158/1078-0432.CCR-17-1121. Epub 2017 Sep 12. PMID: 28899971; PMCID: PMC6636827.
Potency is the fitted concentration of half-maximal effect.

Row | SMILES | viability (% of control) | Potency
1 | Cc1oc(=O)oc1CN1CCN(c2cc3c(cc2F)c(=O)c(C(=O)O)c2n3C(C)S2)CC1 (stereo not given) | 92.5% | –
2 | COc1cc2nc(N3CCCN(C)CC3)nc(NC3CCN(Cc4ccccc4)CC3)c2cc1OC | – | 4.18 µM (active)
3 | Cc1nnc(NS(=O)(=O)c2ccc(N)cc2)s1 | – | 18.7 µM (active)
4 | CC1=C(C(=O)O)N2C(=O)[C@@H](NC(=O)C(N)c3ccccc3)[C@H]2SC1 (stereo not given in full) | 135% | –
5 | COc1cc(NS(=O)(=O)c2ccc(N)cc2)nc(OC)n1 | 122% | –
6 | OCc1ccc(-c2nn(Cc3ccccc3)c3ccccc23)o1 | – | 8.33 µM (active)
7 | Nc1nc(F)nc2c1ncn2[C@@H]1O[C@H](CO)[C@@H](O)[C@@H]1O | – | 0.166 µM (active)
8 | CCOC(=O)[C@H](CCc1ccccc1)N[C@H]1CS[C@H](c2cccs2)CN(CC(=O)O)C1=O | – | 18.7 µM (active)
9 | CC(C)C1CCC(C(=O)N[C@H](Cc2ccccc2)C(=O)O)CC1 (stereo not given in full) | 90.9% | –
10 | CNC(=O)c1cc(Oc2ccc(NC(=O)Nc3ccc(Cl)c(C(F)(F)F)c3)cc2)ccn1 | – | 20.9 µM (active)
11 | CC(C)(C#N)c1cc(Cn2cncn2)cc(C(C)(C)C#N)c1 | 110% | –
12 | Cc1ccc(S(=O)(=O)N[C@@H](Cc2ccccc2)C(=O)CCl)cc1 | – | 16.6 µM (active)
13 | CO[C@@H]1[C@@H](OC(N)=O)[C@@H](O)[C@H](Oc2ccc3c(O)c(NC(=O)c4ccc(O)c(CC=C(C)C)c4)c(=O)oc3c2C)OC1(C)C | – | 8.33 µM (active)
14 | O=C(NCC1CN(c2ccc(N3CCOCC3=O)cc2)C(=O)O1)c1ccc(Cl)s1 (stereo not given) | 81.1% | –
15 | CC1(C)[C@H](C(=O)O)N2C(=O)C[C@H]2S1(=O)=O | 117% | –
16 | CNCC[C@H](Oc1cccc2ccccc12)c1cccs1 | – | 14.8 µM (active)
17 | CN(C)CCc1c[nH]c2ccc(C[C@H]3COC(=O)N3)cc12 | 116% | –
18 | O=C(O)C1CCCN(CCC=C(c2ccccc2)c2ccccc2)C1 (stereo not given) | 102% | –
19 | COc1cc2c(Nc3ccc(Br)cc3F)ncnc2cc1OCC1CCN(C)CC1 | – | 23.5 µM (active)
20 | Cc1nnc(C(=O)NC(C)(C)c2nc(C(=O)NCc3ccc(F)cc3)c(O)c(=O)n2C)o1 | 126% | –

Row | SMILES | viability (% of control) | Potency
21 | Cn1c(=O)c2c(ncn2CC(O)CO)n(C)c1=O (stereo not given) | 118% | –
22 | C[C@]12C=CC(=O)C=C1CC[C@@H]1[C@@H]2C(=O)C[C@@]2(C)[C@H]1CC[C@]2(O)C(=O)CO | 119% [at 23.2 µM] | –
23 | NC(=O)c1cccc(N)c1 | 117% | –
24 | CCc1c2c(nc3ccc(OC(=O)N4CCC(N5CCCCC5)CC4)cc13)-c1cc3c(c(=O)n1C2)COC(=O)[C@]3(O)CC | – | 1.05 µM (active)
25 | CCOCC(O)COc1ccc(NC(=O)CC[S+](C)C)cc1 (stereo not given) | 102% | –
26 | COc1ccc2cc3[n+](cc2c1OC)CCc1cc2c(cc1-3)OCO2 | – | 4.69 µM (active)
27 | O[C@@H](CNC[C@H](O)[C@H]1CCc2cc(F)ccc2O1)[C@@H]1CCc2cc(F)ccc2O1 | – | 26.4 µM (active)
28 | N=C(N)c1ccc(OCCCCCOc2ccc(C(=N)N)cc2)cc1 | – | 18.7 µM (active)
29 | COC(c1ccccc1)(c1ccccc1)[C@H](Oc1nc(C)cc(C)n1)C(=O)O | 124% | –
30 | CCOc1cc(N)c(Cl)cc1C(=O)NCC1CN(Cc2ccc(F)cc2)CCO1 (stereo not given) | 118% | –
31 | CCOC(=O)[C@H](CCc1ccccc1)N[C@H]1CCc2ccccc2N(CC(=O)O)C1=O | – | 20.9 µM (active)
32 | CCN(CC)CCn1c(=O)c(Cc2ccc(OC)cc2)nc2ccccc21 | 110% | –
33 | NC(=O)N1c2ccccc2CC(=O)c2ccccc21 | 140% | –
34 | Cc1cc(NS(=O)(=O)c2ccc(N)cc2)no1 | 137% | –
35 | CCC(=O)O[C@]1(C(=O)SCF)[C@H](C)C[C@H]2[C@@H]3C[C@H](F)C4=CC(=O)C=C[C@]4(C)[C@@]3(F)[C@@H](O)C[C@@]21C | 130% | –
36 | Nc1nc(N)nc(-c2cc(Cl)ccc2Cl)n1 | 99.2% | –
37 | COC(=O)Nc1nc2ccc(C(=O)c3ccccc3)cc2[nH]1 | – | 1.66 µM (active)
38 | CN(C)c1ccc(C(=C2C=CC(=[N+](C)C)C=C2)c2ccc(N(C)C)cc2)cc1 | – | 0.132 µM (active)
39 | Cn1nnc2c(C(N)=O)ncn2c1=O | 159% | –
40 | CO[C@@]12[C@H](COC(N)=O)C3=C(C(=O)C(C)=C(N)C3=O)N1C[C@@H]1N[C@@H]12 | – | 11.8 µM (active)
